We go through 1 compound from PubChem BioAssay AID2284154 (EPA ToxCast).

Active and inactive are the calls of the source. The calls were made as follows: active = hit-call score of the fitted dose curve at least 0.9, where 1 is the maximum; inactive = score below 0.9.

By AC50 is commonly meant the concentration at which the activity in the assay is half-maximal.

Chain of Muscarinic acetylcholine receptor M3 (Homo sapiens) (P20309 whole entry, looked up): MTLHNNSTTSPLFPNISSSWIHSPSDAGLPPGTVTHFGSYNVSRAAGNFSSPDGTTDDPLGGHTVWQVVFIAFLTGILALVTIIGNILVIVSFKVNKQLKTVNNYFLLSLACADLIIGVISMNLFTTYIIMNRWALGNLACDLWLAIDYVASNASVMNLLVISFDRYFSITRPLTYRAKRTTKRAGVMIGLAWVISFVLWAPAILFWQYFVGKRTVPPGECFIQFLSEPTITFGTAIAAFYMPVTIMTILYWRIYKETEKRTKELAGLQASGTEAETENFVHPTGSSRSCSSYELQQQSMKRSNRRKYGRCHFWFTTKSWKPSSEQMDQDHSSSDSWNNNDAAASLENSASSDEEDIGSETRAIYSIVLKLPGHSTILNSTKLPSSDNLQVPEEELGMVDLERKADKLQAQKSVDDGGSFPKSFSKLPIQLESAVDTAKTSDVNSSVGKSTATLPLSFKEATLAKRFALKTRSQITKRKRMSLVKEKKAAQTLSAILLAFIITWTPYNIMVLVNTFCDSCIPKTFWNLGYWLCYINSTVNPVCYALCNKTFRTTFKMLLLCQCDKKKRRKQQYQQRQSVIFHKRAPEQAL

The assay has as its target Muscarinic acetylcholine receptor M3 (Homo sapiens) (UniProt P20309). The assay is described as follows: ERF_FR_GPCR_hCHRM3: Eurofins (ERF) G Protein-Coupled Receptor (GPCR) Radioligand Binding LeadHunter Assay for human Muscarinic Acetylcholine Receptor M3 Antagonism, conducted at France lab site. The protocol:
ERF_FR_GPCR_hCHRM3 is a biochemical, single-readout assay that uses extracted gene-proteins in a cell-free assay. Measurements were taken 1 hour after chemical dosing in a 96-well plate. See M3 Human Acetylcholine (Muscarinic) GPCR Binding (Antagonist Radioligand) Assay, Cerep.ERF_FR_GPCR_hCHRM3 is an assay component calculated from the ERF_FR_GPCR_hCHRM3 assay. It is designed to measure radioligand binding using a type of binding reporter as detected by scintillation counting with radiometry technology.Data from the assay component ERF_FR_GPCR_hCHRM3 was analyzed at the assay endpoint, ERF_FR_GPCR_hCHRM3, in the positive analysis fitting direction relative to DMSO as the negative control and baseline of activity. Using a type of binding reporter, loss-of-signal activity can be used to understand changes in binding as they relate to gene CHRM3. To generalize the intended target to other relatable targets, this assay endpoint is annotated to the gpcr intended target family, where the subfamily is acetylcholine (Muscarinic).
Human cells are incubated for 60 minutes at room temprature with [3H]4-DAMP ligand (0.2 nM) and 4-Damp methiodide as control inhibitor.Test Sample Requirements: Minimum for 1) Screen: 60 ul of 10 mM stock -OR- 1 mg (pre-weighed) for 10 uM final testing. 2) Dose Response: 90 ul of 10 mM stock -OR- 1 mg (pre-weighed) for a top concentration at 10 uM.
Consider `O=C(/C=C/c1ccc(O)cc1)CC(=O)/C=C/c1ccc(O)cc1`, for which the AC50 was 2710 nM (active).
